Rpn11 inh – blocks the human proteasome subunit Rpn11; hit rate 0.59% among 360,000; human 26S proteasome, Ub4-pepOG fluorescence polarization; 20S core pre-blocked with epoxomicin; O00487; inhibition, % at 20 µM;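 active = inhibition at 20 µM, scaled to each plate's controls, above about 33%, limit read from the data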
Target sequence (O00487 whole entry, looked up): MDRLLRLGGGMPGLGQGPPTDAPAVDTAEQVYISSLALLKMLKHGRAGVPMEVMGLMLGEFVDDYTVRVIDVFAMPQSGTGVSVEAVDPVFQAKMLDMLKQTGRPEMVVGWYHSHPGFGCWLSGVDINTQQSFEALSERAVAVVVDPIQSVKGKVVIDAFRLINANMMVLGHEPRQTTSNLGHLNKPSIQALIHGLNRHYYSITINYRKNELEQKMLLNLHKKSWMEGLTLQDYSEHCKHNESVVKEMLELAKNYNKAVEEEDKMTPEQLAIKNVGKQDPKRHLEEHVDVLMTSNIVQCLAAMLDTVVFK
GRIN3A LBD mod – modulators (binders) of human NR3A ligand-binding domain | NR3A LBD differential scanning fluorimetry, Tm shift; 0% = protein alone, 100% = glycine-bound protein | Tm shift relative to glycine control, % at 25 µM | hit rate 2.5% among 340,000;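 active = melting temperature shift of at least 10% of the positive control shift, at one fixed dose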
dFosB act – mouse delta FosB homodimer activation | P13346 | purified delta FosB, TAMRA-CDK5 oligo fluorescence polarization; percent of positive-control signal above neutral wells | activation, % at 25 µM | hit rate 0.99% among 340,000;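 active = mean activation above about 17%, with every replicate also reaching it, limit read from the data, passing the limit was not always enough; inconclusive = only one of the two conditions met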
ZTA DNA inh – counter-screen for EBNA-1 inhibitors: inhibitors of Epstein-Barr virus ZTA. P03206. ZTA-DNA binding, fluorescence polarization. inhibition, % at 11 µM. hit rate 0.15% among 320,000; in the data active = inhibition above about 33%
Target sequence (P03206 whole entry, looked up): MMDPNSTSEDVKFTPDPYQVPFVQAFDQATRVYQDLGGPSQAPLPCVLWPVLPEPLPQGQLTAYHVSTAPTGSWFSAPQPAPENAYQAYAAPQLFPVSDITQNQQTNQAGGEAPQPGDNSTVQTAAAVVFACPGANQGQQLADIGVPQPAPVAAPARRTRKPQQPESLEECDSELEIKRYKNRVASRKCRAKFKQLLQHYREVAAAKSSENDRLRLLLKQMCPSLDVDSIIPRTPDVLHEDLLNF
TPT1 inh – blocks Candida albicans tRNA 2'-phosphotransferase; inhibition, % at 5 µM; hit rate 0.81% among 300,000; AID 1962; recombinant caTPT1, FP RNA substrate dephosphorylation;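 active = inhibition above the mean of all tested compounds plus 3 SD, set per screening campaign, cut at about 24% in these data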
EBNA-1 inhibitor – blocks EBNA-1 binding to DNA | EBNA-1 DNA binding, fluorescence polarization | inhibition, % at 14.8 µM | hit rate 0.34% among 300,000; in the data active = inhibition above about 28%
Each line names hits and unclear results; the compound was inactive in the other large screens. In the library only some 4.5% were active in any assay of this set; here they are far more common.

O=C1C[C@H]2CCCCC(=O)N3CC[C@@H](C1)[C@@H]23	none (no result: ZTA DNA inh, TPT1 inh, EBNA-1 inhibitor)
COc1ccc(NC(=O)Nc2ccc(F)c(Cl)c2)cc1	GRIN3A LBD mod 31
Cc1nc(Nc2ccc(Cl)c(Cl)c2)sc1C(=O)Nc1ccccc1	GRIN3A LBD mod 32
O=C(COC(=O)C1(c2ccccc2F)CCCC1)NCc1ccc2c(c1)OCO2	none
NC(=O)c1ccc(NS(=O)(=O)c2ccc(Br)s2)cc1	none (no result: TPT1 inh, EBNA-1 inhibitor)
Oc1ccc(-c2cnc3ccccc3n2)cc1	GRIN3A LBD mod 37
COc1ccc(-c2cc(-c3ccccc3)nc(SCC(=O)Nc3ncc(C)s3)c2C#N)cc1	GRIN3A LBD mod 20
CCCCNC(=O)C(=O)N/N=C/c1ccc(OCC(=O)Nc2cccc(OC)c2)c(OC)c1	GRIN3A LBD mod 11, dFosB act inconclusive
C=CCOC(=O)C1=C(C)NC(SCC(=O)Nc2ccc(C)c(Cl)c2)=C(C#N)C1c1ccco1 (stereo not given)	GRIN3A LBD mod 19.7
Cc1nc2ccc(NC(=O)COc3ccccc3[N+](=O)[O-])cc2s1	none
Cc1ccc(OC(F)F)c(NC(=O)Nc2cccc(C(F)(F)F)c2)c1	GRIN3A LBD mod 29
Cc1cc(C)cc(C(=O)NC(CC(N)=O)c2ccc(N3CCCCCC3)c([N+](=O)[O-])c2)c1 (stereo not given)	none
CC(=O)c1cccc(NC(=O)Nc2ccccc2)c1	none
O=C(O)C1CC=CCC1C(=O)Nc1cccc(Cl)c1 (stereo not given)	GRIN3A LBD mod 11
CCN(C[C@H]1N[C@@](Cc2ccccc2)(C(=O)OC)[C@H]2C(=O)N(C)C(=O)[C@@H]12)C(=O)Nc1ccc(Cl)cc1	none (no result: ZTA DNA inh, TPT1 inh, EBNA-1 inhibitor)
CCOC(=O)N1CCN(C(=O)C2CCCN(S(=O)(=O)c3ccc(OCC)cc3)C2)CC1 (stereo not given)	GRIN3A LBD mod 13
Cc1ccc(OCCn2cc(/C=C/C(=O)O)c3ccccc32)cc1	none (no result: ZTA DNA inh, TPT1 inh, EBNA-1 inhibitor)
O=C(NCCNC(=O)Nc1ccc(Cl)cc1)Nc1ccc(Cl)cc1	GRIN3A LBD mod 22 (no result: ZTA DNA inh, TPT1 inh, EBNA-1 inhibitor)
O=C1C=C(/C=C/c2ccccc2)C[C@@H](c2ccc3c(c2)OCO3)C1	none (no result: TPT1 inh, EBNA-1 inhibitor)
CC(=O)c1ccc(NC(=O)CSc2nnc(NC(=O)C3CC3)s2)cc1	GRIN3A LBD mod 25
O=C(N/N=C/c1cccnc1)c1cccc(Cl)c1	none
Cn1c(N)c(C(=O)COC(=O)/C=C/c2ccc(F)cc2)c(=O)n(C)c1=O	none (no result: TPT1 inh, EBNA-1 inhibitor)
Cc1c(Cl)cccc1NC(=O)NN1CCN(C)CC1	none (no result: ZTA DNA inh, TPT1 inh, EBNA-1 inhibitor)
COc1ccc(CCNC(=O)c2coc3ccccc3c2=O)cc1OC	none
Brc1ccc(-c2csc(Nc3nc(-c4ccc(Br)cc4)cs3)n2)cc1	GRIN3A LBD mod 32
COc1ccc(Cl)cc1C(=O)NNC(=O)C1CCCO1 (stereo not given)	none (no result: ZTA DNA inh, TPT1 inh, EBNA-1 inhibitor)
Cc1c(C(=O)Nc2ccc(-n3cnnn3)cc2)oc2ccccc12	GRIN3A LBD mod 27, dFosB act inconclusive
c1csc(-c2nc3c4ccccc4c4ccccc4c3[nH]2)c1	GRIN3A LBD mod 28
COc1ccc(C(c2c(C)n(C)n(-c3ccccc3)c2=O)c2c(C)n(C)n(-c3ccccc3)c2=O)c(OC)c1OC	none
N=c1n(CC(=O)c2ccc(Br)s2)c2ccccc2n1Cc1ccccc1	dFosB act 25
CC1CCc2c(sc(NC(=O)COC(=O)c3ccc(NC(=O)CC#N)cc3)c2C#N)C1 (stereo not given)	GRIN3A LBD mod 26.2
O=C(NCCc1c[nH]c2ccccc12)c1ccccc1	GRIN3A LBD mod 12.6
CN(C)c1ccc(/C=N/NC(=O)c2ccc3c(c2)OCCO3)cc1	GRIN3A LBD mod 21
CC(=O)N1c2ccccc2C2(O)N=C(C)SC12 (stereo not given)	none
CSc1nc(N)c(C#N)c(-c2ccc(Cl)cc2)c1C#N	none
CN(Cc1c(C(=O)N/N=C/c2cccc(F)c2)nnn1-c1nonc1N)C1CCCCC1	none
COc1cccc(C(=O)OCC(=O)Nc2sc3c(c2C(N)=O)CCC3)c1O	none (no result: TPT1 inh, EBNA-1 inhibitor)
COc1ccc(OCCN2C(=O)NC3(CCc4ccccc4C3)C2=O)cc1 (stereo not given)	none
Cn1c(SC/C=C/c2ccccc2)nnc1-c1ccco1	GRIN3A LBD mod 12.3
COC(=O)/C(=C/c1c[nH]c2ccccc12)[N+](=O)[O-]	GRIN3A LBD mod 16
Cc1ncc(N=Nc2ccccc2Cl)c(-c2ccccc2)n1	GRIN3A LBD mod 17
CCOC(=O)c1cnc2ccc(OCC)cc2c1NCc1ccccc1OC	GRIN3A LBD mod 20.1
O=C(Nc1ccc(OC(F)(F)F)cc1)Oc1ccccc1N1CCCCC1	GRIN3A LBD mod 13 (no result: dFosB act)
O=c1[nH]c(NNC(=S)NCc2ccccc2)nc2c1C1(CCCCC1)Cc1ccccc1-2	GRIN3A LBD mod 25.5
Cc1cccc(-c2nnn3c2nc(NCCc2ccc(S(N)(=O)=O)cc2)c2ccccc23)c1	GRIN3A LBD mod 32.7
COCCNC(=O)CN(c1ccc(OC)c(OC)c1)S(=O)(=O)c1ccc(C)cc1	GRIN3A LBD mod 14.0
C=CCNC(=S)NNc1nc2c(c(=O)[nH]1)C1(CCCC1)Cc1ccccc1-2	none
Cc1cc(NC(=O)C(C)SCC(=O)Nc2nc3c(F)cc(F)cc3s2)no1 (stereo not given)	none (no result: TPT1 inh, EBNA-1 inhibitor)
CC(C)C(=O)NCCc1c[nH]c2ccccc12	none
Cc1ncc(CO)c(/C=N/Nc2cccc(Cl)n2)c1O	GRIN3A LBD mod 15
NS(=O)(=O)c1ccc(CCNc2nc3c(-c4cccc(F)c4)nnn3c3ccccc23)cc1	GRIN3A LBD mod 14.7
COc1ccccc1NC(=O)C(C)OC(=O)C1COc2ccccc2O1 (stereo not given)	none (no result: TPT1 inh, EBNA-1 inhibitor)
Cc1cc(Nc2ccccc2)nn1C(=O)c1ccc(Cl)cc1	none
CCOCCCNC(=O)c1cc(Cl)c(NC(=O)C2=C(C)OCCS2)cc1OC	none
CCN(CC)CCCNc1nnc(C)c(=O)[nH]1	GRIN3A LBD mod 11.0
Nc1ccc(S(=O)(=O)NCC(=O)OCCOc2ccccc2)cc1[N+](=O)[O-]	none
CC(=O)Nc1c(-c2ccccc2)nc2ncccn12	none
CCNS(=O)(=O)c1ccc(NC(=S)NCC2CCCO2)cc1 (stereo not given)	none
O=C(Cc1ccsc1)OCC(=O)c1ccccc1	none (no result: ZTA DNA inh, TPT1 inh, EBNA-1 inhibitor)
COc1ccccc1-n1c(SCC(=O)c2ccc(O)cc2O)nc2cc([N+](=O)[O-])ccc21	GRIN3A LBD mod 30
CCCOc1ccc(C(=O)CCNC(Cc2c[nH]c3ccccc23)C(=O)O)cc1 (stereo not given)	none
CCOCCCNC(=O)C1(O)c2cc(Br)ccc2NC(=O)N1c1ccc(OCC)cc1 (stereo not given)	GRIN3A LBD mod 12
COc1cc(CN2CCNC(=O)C2CC(=O)NCc2csc(C(C)C)n2)cc(OC)c1 (stereo not given)	none
COc1ccc(NC(=O)Cc2csc(NC(=O)Nc3ccccc3OC)n2)cc1	none (no result: GRIN3A LBD mod, dFosB act, ZTA DNA inh, TPT1 inh, EBNA-1 inhibitor)
Cc1cccc(NC(=O)NCCc2ccc(Cl)cc2)c1	none
Cc1ccc(S(=O)(=O)N2c3ccccc3CC2C)cc1 (stereo not given)	none
COc1ccccc1CNC(=O)[C@H](Cc1c[nH]c2ccccc12)NC(=O)[C@@H]1Cc2ccccc2CN1	none
CCN(CC)CCN(C(=O)c1ccc([N+](=O)[O-])cc1)c1nc2c(OC)cccc2s1	none
Cc1ccc(C(=O)NCCc2c[nH]c3ccccc23)s1	GRIN3A LBD mod 27.1
O=C(NCCC(F)(F)F)C1Cc2c(-c3ccc(Cl)cc3)ccnc2O1 (stereo not given)	none (no result: GRIN3A LBD mod, dFosB act, ZTA DNA inh, TPT1 inh, EBNA-1 inhibitor)

Screening data from PubChem.
